This note sets out measurements from paper PMC5540273 (PLoS ONE, 2017).

Each structure is given as a SMILES string.
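Also: KINOMEscan kinase panel screen.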

The subject of the test is CSNK1E. The settings on record: concentration: 1 μM, replicates: in singlicate; n = 1.
Turning to `COc1cc2ncn(-c3cc(OCC4CCCO4)c(C(N)=O)s3)c2cc1OC` (stereo not shown) [GSK204607], the “%Inh” value was determined as 17%.

Regarding `C[C@@H]1CCCCN1c1cc(-c2ccc3c(N)n[nH]c3c2)nc(N)n1` [GSK2258759], the “%Inh” value stood at 35%.

Take `COc1ccc(C2=C(Nc3cccc(C(=O)O)c3)C(=O)NC2=O)cc1` [SB-390765]: the “%Inh” value is given as 0%.

Turning to `CCCc1ccc(S(=O)(=O)NC2CCN(c3ccnc(Nc4ccc(F)cc4)n3)C2)cc1` (stereo not shown) [GSK1379715], the “%Inh” value stood at 25%.

In the case of `O=C(Nc1ccccc1)Nc1cccc(Oc2ccc3nccn3n2)c1`, the “%Inh” value is on record as 0%.

With `Cn1ccc2ncnc(Oc3ccc(Nc4nc5ccccc5[nH]4)cc3)c21`, the “%Inh” value was 0%.

With `Cc1cccc(-c2cc(Nc3ccncc3)c3ccccc3n2)n1` [GSK223675], the “%Inh” value is on record as 50%.

In the case of `Cc1ccc(NC(=O)Nc2cccc(Cl)c2)cc1-c1ccc(C(=O)Nc2ccncc2)cc1` [GSK1398468], the “%Inh” value was 19%.

As for `COc1ccc(CNC(=O)NC2CCN(c3ccnc(Nc4cc(OC)c(OC)c(OC)c4)n3)C2)cc1` (stereo not shown) [GSK1379748], the “%Inh” value came out at 14%.

As to `O=S(=O)(c1ccc(-c2ccnc3[nH]ccc23)cc1)N1CCCC1` [GSK846226], the “%Inh” value was determined as 41%.

With `COc1ccccc1-c1ccc2c(NC(=O)C3CC3)n[nH]c2n1` [SB-711239], the “%Inh” value is on record as 2%.

With `Cl.O=C(Nc1cccc(-c2nn3ncccc3c2-c2ccnc(Nc3cccnc3)n2)c1)c1c(F)cccc1F` [GSK312879], the “%Inh” value came out at 24%.

As to `O=C(Nc1n[nH]c2nc(-c3nccs3)c(Br)cc12)C1CCCC1` [SB-742609], the “%Inh” value is listed as 11%.
